Compounds with a hit are over-represented: about 3% of the library has one in this group of screens.
ALOX12 inh = inhibitors of human 12S-lipoxygenase ALOX12; P18054; purified 12hLO, xylenol orange hydroperoxide absorbance; Potency, µM (titrated, usually from 108 µM), without a hit: at the highest dose activity change, negative = inhibition, hits mostly inhibitors; 580,000 tested, 1.1% active; AID 1671190; active = well fitted inhibition curve with a large enough effect; inconclusive = small, poorly fitted or top-dose-only effect, or another doubt; inactive = no such curve, though single readings can be large or run the other way; note: potency is the fitted concentration of half-maximal effect; % is set by controls: 0 for no effect and ±100 for the full control effect
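Hydroperoxide product was detected by ferrous iron/xylenol orange as the 573 to 405 nm absorbance ratio. Arachidonic acid at 40 uM (final) was turned over for 30 min at room temperature by 150 nM human 12hLO, pH 7.0 Hepes buffer, after 15 min compound preincubation.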
BCR signal inh = blocks chronic active B-cell receptor signaling | Potency, µM (highest dose often 46.1 µM), for the others: at the highest dose activity change, negative = inhibition, most hits filed as inhibitors | ABC-DLBCL IkBa-CBG/CBR reporter, luminescence ratio, 4 h | AID 493014 | 340,000 tested, 0.05% active; active = well fitted inhibition curve with a large enough effect in the signal ratio, with a control signal flat, not every such curve was filed as active; inconclusive = small, poorly fitted or top-dose-only effect, or effect the other way, or a change in a side signal; the % refers to the signal ratio;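 note: potency is the fitted concentration of half-maximal effect; plate controls were basal doxycycline-induced cells for no effect and cells given 10 µM MG132 for full effect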
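TMD8 human ABC-DLBCL cells with doxycycline-inducible IκBα–green luciferase fusion and unfused red luciferase, in 0.5% FBS medium; compounds up to 46 uM, 4 h at 37C. Green/red luminescence ratio, filter-overlap corrected, fitted to concentration-response curves.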
KCNH2 WT inh = inhibitors of human wildtype KCNH2 potassium channel | activity change, % at 1.84 µM | 340,000 tested, 0.37% active | U2OS, BacMam KCNH2, thallium flux FluxOr; stronger effect = lower value;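 active = maximum activity change below -70%; inconclusive = maximum activity change between -70% and -50%; inactive = maximum activity change above -50%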; note: % is set by controls: 0 for no effect and ±100 for the full control effect
Target sequence (Q12809 whole entry, looked up): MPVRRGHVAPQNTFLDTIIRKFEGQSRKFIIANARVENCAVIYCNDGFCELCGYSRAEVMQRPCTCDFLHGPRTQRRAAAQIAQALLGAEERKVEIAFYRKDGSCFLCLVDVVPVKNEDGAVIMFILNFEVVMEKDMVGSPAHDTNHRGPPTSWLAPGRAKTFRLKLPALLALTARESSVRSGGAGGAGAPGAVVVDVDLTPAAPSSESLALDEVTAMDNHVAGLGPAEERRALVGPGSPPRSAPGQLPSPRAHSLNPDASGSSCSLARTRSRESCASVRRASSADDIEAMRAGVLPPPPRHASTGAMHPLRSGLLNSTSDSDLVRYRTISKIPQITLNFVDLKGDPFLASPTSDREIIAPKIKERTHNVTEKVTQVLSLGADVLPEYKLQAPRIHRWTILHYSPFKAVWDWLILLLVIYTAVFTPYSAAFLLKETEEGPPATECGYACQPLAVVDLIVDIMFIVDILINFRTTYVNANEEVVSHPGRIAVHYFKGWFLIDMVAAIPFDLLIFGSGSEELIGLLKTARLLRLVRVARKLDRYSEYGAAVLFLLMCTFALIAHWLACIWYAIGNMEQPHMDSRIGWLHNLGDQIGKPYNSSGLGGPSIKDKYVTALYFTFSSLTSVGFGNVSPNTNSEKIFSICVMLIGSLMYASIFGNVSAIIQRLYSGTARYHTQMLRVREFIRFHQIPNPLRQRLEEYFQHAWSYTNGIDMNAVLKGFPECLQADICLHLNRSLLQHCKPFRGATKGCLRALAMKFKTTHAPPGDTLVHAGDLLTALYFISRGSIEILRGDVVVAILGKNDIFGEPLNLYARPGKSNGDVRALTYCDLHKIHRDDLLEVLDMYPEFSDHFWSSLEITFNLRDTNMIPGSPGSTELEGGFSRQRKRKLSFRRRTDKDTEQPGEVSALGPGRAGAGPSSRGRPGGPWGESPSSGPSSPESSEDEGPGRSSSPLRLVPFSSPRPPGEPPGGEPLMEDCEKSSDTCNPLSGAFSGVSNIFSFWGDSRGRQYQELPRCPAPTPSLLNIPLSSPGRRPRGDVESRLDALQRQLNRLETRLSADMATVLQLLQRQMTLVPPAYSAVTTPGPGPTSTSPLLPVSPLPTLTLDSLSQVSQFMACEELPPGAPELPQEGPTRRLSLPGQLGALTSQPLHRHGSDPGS
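U2OS cells were transduced with wild-type KCNH2 virus (2.03 x 10^8 / mL) for 4 h at room temperature, then cultured overnight at 37 C. Thallium flux was read with FluxOr dye. Rate constants were normalized to DMSO controls.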
LDHA inh = blocks human lactate dehydrogenase A. P00338. purified LDHA, NADH/diaphorase-resazurin fluorescence; stronger effect = lower value. activity change, % (values are at about 110 or 230 µM). 480,000 tested, 0.15% active. AID 1347041; in the data active = activity change below about -30%; inconclusive = mostly about -25% to -30%;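 note: plate controls were DMSO wells for no effect and wells without enzyme for full effect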
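Human LDH5 at 2 nM final in Tris HCl pH 7.4 with 0.06 mM NADH and 0.2 mM pyruvate, reacted 5 minutes at room temperature. Remaining NADH coupled via diaphorase/resazurin; resorufin fluorescence read at 0 and 20 minutes, normalized to enzyme-free and DMSO wells.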
KCNH2 3.1 block = KCNH2 3.1 (human) potassium channel inhibition; U2OS KCNH2 3.1, thallium flux FluxOr; stronger effect = lower value; activity change, % (tested at about 1.8 µM); 340,000 tested, 0.95% active;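 active = maximum activity change below -70%; inconclusive = maximum activity change from -70% to -50%; inactive = maximum activity change above -50%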;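 note: thallium influx rate constant from kinetic fluorescence after stimulation buffer; % is set by controls: 0 for no effect and ±100 for the full control effect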
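Normalized rate constant (relative to positive and negative DMSO controls) derived from a 2 min kinetic fluorescence read after stimulation; U2OS cells expressing the 3.1 isoform via virus at 1.77 x 10^8 /mL.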
ClpP mod = qHTS Assay for Activators of ClpP. 340,000 tested, 1.9% active. purified B. subtilis ClpP, FRET peptide cleavage, 20 min. ATP-dependent Clp protease proteolytic subunit (Bacillus subtilis (strain 168)), P80244. Potency, µM (series often up to 57.5 µM), for the others: at the top dose activity change, negative = active. AID 651965, 2013; active = well fitted falling curve with a large enough effect; inconclusive = small, poorly fitted or top-dose-only effect; inactive = no such curve, though single readings can be large or run the other way; note: potency is the fitted concentration of half-maximal effect; the source files actives as falling curves though it sought activators and does not explain the sign; nearly all actives have a fitted effect of over 65% in size
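ClpP 10 microg/mL final, pH 8 Tris/KCl buffer with BSA, glycerol, Tween-20; compound pinned in; FRET-FV substrate; RT 20 min; Ex320/Em430; ΔFRET vs ADEP 5.8 microM, DMSO, no enzyme.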
Active calls of the source: *; ? = inconclusive; . = not tested or not shown; [ ] = another dose, or the depositor's remark.

SMILES	ALOX12 inh	BCR signal inh	KCNH2 WT inh	LDHA inh	KCNH2 3.1 block	ClpP mod
CC(C)(C)C(=O)N1CCC2(CC1)Cc1ccccc1NC2=O	74%[176 µM]	.	.	.	.	.
CC1(C)CC(NC(=S)Nc2ccccc2)CC(C)(CNC(=S)Nc2ccccc2)C1 (centres undefined)	28µM*	.	.	5	.	.
O=C(NCCCCc1ccccc1)c1nn(-c2ccccc2)nc1CO	-14%	.	.	-5	.	?
C=CCOC(=O)C1=C[C@H](c2cn(C(C)=O)c3ccccc23)C[C@H](OCc2ccc(CO)cc2)O1	40µM*	-7%	-8	1	3	1%
S=c1nccc(-c2ccccc2)[nH]1	13µM*	.	.	12	.	.
Cn1c(-c2c(N)n(-c3ccccc3)c3nc4ccccc4nc23)nc2ccccc21	-29%	-17%	-5	0	-4	-4%
COc1cc(C2CC(=O)Nc3c(-c4ccccc4)nsc32)c(OC)c2c1OCO2 (centres undefined)	6%	.	.	-8	.	.
CN(CC(=O)Nc1ccc(N2CCOCC2)cc1)C(=O)C12CC3CC(CC(C3)C1)C2	-13%	2%	1	1	-73*	-2%
O=C(c1ccccc1)[C@@H]1[C@@H](C(=O)c2ccco2)[C@@]2(C(=O)Nc3ccccc32)[C@H]2c3ccccc3C=CN12	14µM*	.	.	42	.	.
c1ccc2nc3[nH]cnc3nc2c1	8%	?	-2	2	2	22µM*
O=C(CCNS(=O)(=O)c1ccc2[nH]c(=O)ccc2c1)N1CCN(c2ccc(Cl)cc2)CC1	-22%	.	.	1	.	.
CCOC(=O)Cc1ccc(NC(=O)Nc2nnc(N(C)Cc3ccccc3)s2)cc1	-8%	.	.	0	.	.
COc1ccc(N2CCN(C(c3cc(OC)ccc3OC)c3nnnn3Cc3ccco3)CC2)cc1 (centres undefined)	22µM*	-9%	7	2	3	-8%
COC(=O)c1sc2ccccc2c1-n1cccc1C(=O)C(=O)Nc1ccc(C)cc1	61%	16%	6	1	2	-1%
CCOc1cc(CNc2cccc3ccccc23)cc(Br)c1OCC(=O)NC(C)(C)C	.	11%	4	8	4	8.9µM*
C/C(CCC12CC3CC(CC(C3)C1)C2)=N\NC(N)=S	10µM*	?	-4	-11	2	1%
CCc1ccc(C(=O)N2CCc3c(sc4ncnc(N)c34)C2)cc1	-4%	.	.	7	.	.
COc1cccc(SCC(=O)c2ccc3c(c2)CCC(=O)N3)c1	35µM*	.	.	6	.	.
O=C(Nc1ccc2oc(-c3ccccc3)cc(=O)c2c1)c1ccco1	?	.	.	0	.	.
C/C(CC(C)(C)c1ccccc1)=N\NC(=O)CCSc1ccccc1	16%	.	.	1	.	.
Cc1ccc(C2CC(c3ccccc3)=NN2S(C)(=O)=O)cc1 (centres undefined)	?	.	.	-20	.	.
O=[N+]([O-])c1cccc(CN2CCCCCC2)c1	2%	-1%	0	-5	5	.
O=C1CC(C(=O)Nc2ccc(F)cc2)n2nc(-c3ccc(Cl)cc3)cc2N1 (centres undefined)	?	.	.	0	.	.
O=C(OCC(=O)N1N=C(c2ccc(Cl)cc2)CC1c1ccco1)c1cncc(Br)c1 (centres undefined)	7.9µM*	1%	5	-4	-19	.
Cn1c(O)c(N=Nc2ccc(F)cc2)c2ccccc21	18µM*	0%	-7	2	-21	.
Cc1ccc(NC(=O)CCNc2cnc3cnccn23)cc1F	50µM*	.	.	.	.	.
CCOC(=O)/C=C1\NC(C)(C)Cc2cc(OC)c(OC)cc21	-26%	?	3	-4	8	-9%

Assay outcomes: PubChem BioAssay, National Center for Advancing Translational Sciences (NCATS)
